Source: PubChem BioAssay
Active and inactive are the calls of the source. Unless noted, how the calls were made is not given here.

Assays:
[1] = tested on: Wnt5a (protein binding on small-molecule microarray); experiment: small molecules binding Wnt5a protein – biophysical, small-molecule microarray, 635/667 nm fluorescence, primary screen (AID 1142); conditions: 635 nm fluorescence, higher = more signal;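 further: fluorescence read at 667 nm with signal to noise per printed feature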
[2] = ATP-based viability of Huh7 replicon cells – cell-based, CellTiter-Glo luminescence, basal, 48 h, cytotoxicity control for HCV replication inhibitor project, primary screen (AID 1143); conditions: higher = more signal, called active from +8 up or from −8 down;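 further: Huh7 hepatoma cells carrying a hepatitis C replication reporter with no stimulus; test concentration not given here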
[3] = Pseudomonas biofilm growth suppression – PAO1 strain, BacTiter-Glo luminescence, LB-PBS, primary screen (AID 1144); conditions: P. aeruginosa PAO1 biofilm, 12 h, higher = more signal
[4] = basal CRE-LacZ reporter activity in PC12 – cell-based, unstimulated, primary screen (AID 1145); conditions: no forskolin, luminescence, 4.5 h, higher = more signal, called active from +8 up or from −8 down
[5] = forskolin-driven CRE-LacZ activity in PC12 – cell-based, CRE-LacZ reporter, forskolin-stimulated, primary screen (AID 1146); conditions: luminescence, 4.5 h, higher = more signal, called active from +8 up or from −8 down;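 further: PC12 cells with 6xCRE LacZ reporter stimulated by forskolin 10 µM; beta-galactosidase reporter signal reflecting CREB driven transcription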
[6] = target: Streptavidin (Streptomyces avidinii) (UniProt P22629); experiment: compounds binding control protein streptavidin – biophysical, small-molecule microarray, 635/667 nm fluorescence, artefact control for SMM compound annotation, primary screen (AID 1147); conditions: higher = more signal;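 further: signal reflects streptavidin binding to arrayed compounds as a control protein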
Chain of Streptavidin (Streptomyces avidinii) (P22629 whole entry, looked up): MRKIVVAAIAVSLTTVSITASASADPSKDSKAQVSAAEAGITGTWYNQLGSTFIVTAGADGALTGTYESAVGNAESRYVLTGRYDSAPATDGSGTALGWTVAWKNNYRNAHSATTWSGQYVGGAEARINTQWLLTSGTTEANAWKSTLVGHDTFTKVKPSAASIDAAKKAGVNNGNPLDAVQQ

[7] = probe aInhba binding on compound microarray – biochemical, small-molecule microarray, 635/667 nm fluorescence, primary screen (AID 1148); conditions: higher = more signal;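 further: score merges 667nm spot fluorescence with signal-to-noise for antibody binding to printed compounds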
Torsin-1A (Homo sapiens) [8] = target: Torsin-1A (Homo sapiens) (UniProt O14656); experiment: TOR1A wild-type binding on microarray – cell lysate, small-molecule microarray, lysate, 635/667 nm, primary screen (AID 1149); conditions: COS7 hTOR1A-WT lysate, 635 nm fluorescence, higher = more signal
Chain of Torsin-1A (Homo sapiens) (O14656 whole entry, looked up): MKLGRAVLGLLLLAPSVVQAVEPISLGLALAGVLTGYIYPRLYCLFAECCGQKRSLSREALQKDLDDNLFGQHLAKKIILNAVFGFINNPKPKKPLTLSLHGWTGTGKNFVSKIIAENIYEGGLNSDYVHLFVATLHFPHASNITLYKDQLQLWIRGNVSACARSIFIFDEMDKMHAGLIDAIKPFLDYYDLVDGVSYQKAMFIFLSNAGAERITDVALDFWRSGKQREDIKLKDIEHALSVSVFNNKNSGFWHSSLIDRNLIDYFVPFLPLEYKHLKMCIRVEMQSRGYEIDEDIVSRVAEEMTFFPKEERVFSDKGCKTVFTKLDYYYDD

Torsin-1A (Homo sapiens) [9] = target: Torsin-1A (Homo sapiens) (UniProt O14656); experiment: torsin A mutant lysate binding on microarrays – cell lysate, small-molecule microarray, COS7 lysate, 635/667 nm fluorescence, primary screen (AID 1150); conditions: COS7 hTOR1A mutant lysate, 635 nm fluorescence, higher = more signal;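 further: score pools 667 nm emission and signal to noise measuring lysate protein binding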
[10] = tested on: Sonic hedgehog protein (Shh); experiment: Sonic hedgehog microarray binding compounds – biochemical, small-molecule microarray, 635/667 nm fluorescence, primary screen (AID 1151); conditions: 635 nm fluorescence, higher = more signal;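 further: Shh protein binding to compounds spotted on small-molecule microarray slides; score combines spot fluorescence intensity with signal-to-noise across triplicate slides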

Compound	composite z-score [1]	z-score [2]	z-score [3]	z-score [4]	z-score [5]	composite z-score [6]	composite z-score [7]	composite z-score (Torsin-1A (Homo sapiens) [8])	composite z-score (Torsin-1A (Homo sapiens) [9])	composite z-score [10]
C=CCOC(=O)[C@@H]1[C@H]2C(=O)O[C@H](c3ccccc3)[C@H](c3ccccc3)N2[C@H](c2ccc(OCCOC(=O)[C@@H]3C[C@@H]4C(=O)N[C@@H](Cc5ccccc5)C(=O)N4[C@@H]3c3cccc(OCCO)c3)cc2)[C@@]12C(=O)Nc1ccc(I)cc12	0.867	-0.166 (inactive)	-0.525 (inactive)	-1.08 (inactive)	0.0071 (inactive)	-0.184	0.35	1.3	0.731	2.16
C=CC(COC(C)=O)NS(=O)(=O)c1ccc(Br)cc1 (stereo not given)	0.136	0.0481 (inactive)	0.465 (inactive)	2.39 (inactive)	1.33 (inactive)	0.923	-0.105	0.211	0.385	0.948
CC(C)C(=C=CC[C@H](O)c1cccc(OCCO)c1)C[C@H](O)COCc1ccccc1	0.148	-0.33 (inactive)	-0.457 (inactive)	1.82 (inactive)	0.526 (inactive)	1.24	0.167	1.03	0.33	2.09
Cc1ccc(S[C@]2(C(=O)NCc3ccccc3)CC(=O)N(Cc3ccccc3Cl)[C@@H]2c2ccc(CO)cc2I)cc1	-0.657	-1.68 (inactive)	-1.12 (inactive)	-0.258 (inactive)	1.72 (inactive)	-0.15	-0.0963	-2.03	-1.65	0.262
CC(=O)NCCCC[C@@H]1NC(=O)[C@@H]2C[C@H](C(=O)NCCCCCCNC(=O)CS)[C@H](c3ccc(O)cc3)N2C1=O	-0.126	0.448 (inactive)	-0.388 (inactive)	-0.268 (inactive)	-0.277 (inactive)	0.453	-0.0944	0.957	0.936	0.377
CC1=C2[C@@H](CCc3ccccc3)OB(O)C[C@@H]2n2c(=O)n(-c3ccccc3)c(=O)n2C1	0.207	-0.382 (inactive)	0.909 (inactive)	0.402 (inactive)	-0.826 (inactive)	0.156	-0.0405	0.0316	0.111	0.724
NC(=O)NCC#Cc1ccc2c(c1)[C@]1(C(=O)N2)[C@H](C(=O)N2CCCCCCC2)[C@H]2C(=O)O[C@H](c3ccccc3)[C@H](c3ccccc3)N2[C@@H]1c1ccc(OCCO)cc1	0.683	-0.416 (inactive)	-0.0789 (inactive)	0.619 (inactive)	0.0646 (inactive)	2.11	0.563	0.92	0.304	0.679
COC(=O)[C@@]1(Cc2ccc(F)cc2)[C@H]2c3cc(C(=O)N(C)C)n(CCc4ccccn4)c3C[C@H]2CN1C(=O)c1ccccc1	1.9	-1.86 (inactive)	-0.604 (inactive)	0.39 (inactive)	-0.038 (inactive)	-0.0936	1.14	1.23	0.948	-0.154
CCCN1C(=O)[C@@]2(CCC(=O)OC(C)(C)C)N=C(c3ccc(OCCCO)cc3)O[C@H]2c2ccccc21	0.399	-4.47 (inactive)	-1.36 (inactive)	1.46 (inactive)	-1.6 (inactive)	0.0808	0.0319	-0.0821	0.408	1.5
COCCOC(=O)N1C(=O)[C@@]2(c3cc(C#CCCO)ccc31)[C@H](c1ccccc1OCCO)N1[C@H](c3ccccc3)[C@H](c3ccccc3)OC(=O)[C@H]1[C@@H]2C(=O)N1CCN(c2ncccn2)CC1	0.544	-1.01 (inactive)	0.566 (inactive)	-0.329 (inactive)	1.99 (inactive)	1.41	0.262	0.0623	0.835	1.37
Cc1ccc([C@H]2[C@H](C(=O)O)[C@H](Sc3ccccc3)[C@@H](C(C)C)N2S(=O)(=O)c2ccc(C)cc2)cc1	0.378	-2.04 (inactive)	0.766 (inactive)	-0.676 (inactive)	-0.728 (inactive)	0.93	-0.231	0.495	0.612	-0.861
O=C(NCc1ccccc1)[C@]1(CCS(=O)(=O)c2ccccc2)N=C(c2ccc(OCCCO)cc2)O[C@@H]1c1ccccc1	0.721	-2.63 (inactive)	-0.422 (inactive)	-1.04 (inactive)	0.0925 (inactive)	0.959	0.111	0.129	0.585	0.16
CC(C)C(=C=CC[C@H](O)c1ccccc1OCCO)C[C@H](O)c1ccccn1	0.257	-0.667 (inactive)	-0.0531 (inactive)	4.99 (inactive)	0.0622 (inactive)	-0.199	-0.0205	0.635	1.59	1.63
CC(C)c1ccc(NN2C(C(O)c3c(F)cccc3Cl)C=CC3C(=O)N(c4ccccc4)C(=O)C32)cc1 (stereo not given)	0.658	-0.78 (inactive)	-0.53 (inactive)	-0.519 (inactive)	0.746 (inactive)	1.47	0.765	0.213	-0.164	-0.182
O=C1N(CCS(=O)(=O)c2ccccc2)Cc2ccccc2[C@H]2OC(c3ccc(OCCCO)cc3)=N[C@@]12CCS(=O)(=O)c1ccccc1	1.05	-1.07 (inactive)	-0.447 (inactive)	0.881 (inactive)	-1.33 (inactive)	0.421	0.0831	0.307	-0.0941	0.806
CCCCCCc1nc(CCCc2cc3c(c(CCCCCC)n2)[Si](C(C)C)(C(C)C)OC3)cc2c1[Si](C(C)C)(C(C)C)OC2	-0.0564	-5.79 (inactive)	-0.194 (inactive)	1.78 (inactive)	0.444 (inactive)	1.91	-0.101	-0.333	0.0509	0.551
C=CCC(OC(C)=O)[C@@H]1[C@@H](N(Cc2cccc3ccccc23)C(=O)c2ccc(C)cc2)c2cc(OCCCO)ccc2N1C(=O)Cc1ccc(OC)cc1 (stereo not given in full)	-0.0466	-0.798 (inactive)	-0.738 (inactive)	-0.402 (inactive)	-0.281 (inactive)	0.547	-0.189	0.291	0.553	0.562
[N-]=[N+]=NCc1ccccc1C[C@]1(C(=O)O)N=C(c2ccc(OCCCO)cc2)O[C@H]1c1ccccc1CN=[N+]=[N-]	-0.0602	-1.42 (inactive)	-0.046 (inactive)	2.87 (inactive)	2.69 (inactive)	1.66	0.0342	0.171	0.48	-0.0214
C=C(CCCC)C(=O)CC[C@H](OC(=O)c1cccnc1)c1cccc(OCCO)c1	0.54	-0.293 (inactive)	-0.0707 (inactive)	11 (active)	0.189 (inactive)	0.0158	-0.231	0.524	0.186	1.12
O=C1OCCC=C[C@H]2OC34C=CCN(Cc5ccccc5)C(=O)[C@H]3N(CCCO)C(=O)[C@@H]4C12 (stereo not given in full)	-0.419	-3.89 (inactive)	-2.36 (inactive)	-1.31 (inactive)	-1.18 (inactive)	-0.399	-0.128	-0.8	-0.586	-0.174
CC(C)N1C(=O)C[C@@](C(=O)NCc2ccccc2)(c2ccc([N+](=O)[O-])cc2)[C@H]1c1ccc(CO)cc1	-0.214	-1.5 (inactive)	-0.936 (inactive)	1.03 (inactive)	-0.703 (inactive)	-0.939	0.0275	1.35	0.529	0.235
CCOC(=O)[C@H]1C[C@H]2O[C@@]23C[C@H]1C(=O)N1CCCC1[C@@H]3O[Si](C)(C)C(C)(C)C (stereo not given in full)	-0.489	-2.14 (inactive)	0.209 (inactive)	-1.59 (inactive)	-0.852 (inactive)	-0.266	-0.245	-0.235	-0.178	1.1
COCCOC(=O)N1C(=O)[C@@]2(c3cc(C#CCNC(N)=O)ccc31)[C@H](C(=O)N1CCc3cc(OC)c(OC)cc3C1)[C@H]1C(=O)O[C@H](c3ccccc3)[C@H](c3ccccc3)N1[C@@H]2c1ccc(OCCO)cc1	0.506	-0.352 (inactive)	-1.42 (inactive)	-1.56 (inactive)	-0.549 (inactive)	0.287	-0.418	-0.136	0.237	1.95
CC(C)(C)N1CC=CC23O[C@@H]4C=CCOC(=O)[C@@H]4[C@H]2C(=O)N(CCCCCO)[C@@H]3C1=O (stereo not given in full)	-0.248	0.228 (inactive)	0.123 (inactive)	-0.631 (inactive)	0.687 (inactive)	-1.41	-0.421	-0.803	-1.05	-0.15
COc1ccc(C#Cc2ccc3c(c2)[C@]2(C(=O)N3)[C@H](C(=O)NC[C@H](O)c3ccccc3)[C@H]3C(=O)O[C@H](c4ccccc4)[C@H](c4ccccc4)N3[C@@H]2c2ccc(OCCO)cc2)cc1	0.628	-2.89 (inactive)	-0.563 (inactive)	0.478 (inactive)	-0.447 (inactive)	0.59	-0.0173	0.369	0.869	1.96
COc1ccc([Si](C)(C)[C@H]2[C@H](CC(=O)N(CCO)Cc3ccccc3)O[C@@]3(C(=O)N(Cc4cccc(N5CCC5=O)c4)c4ccccc43)[C@@H]2C)cc1	0.526	-6.85 (inactive)	-0.216 (inactive)	0.469 (inactive)	-0.854 (inactive)	0.0587	-0.0221	0.795	0.278	2.05
O=C(O)[C@@]1(Cc2ccccc2)N=C(c2ccc(OCCCO)cc2)O[C@H]1c1ccccc1	-0.243	-0.637 (inactive)	-0.622 (inactive)	-0.286 (inactive)	-0.215 (inactive)	-0.28	0.166	-0.184	1.4	0.422
O=C1OCCC=C[C@H]2OC34C=CCN(Cc5ccccc5)C(=O)[C@H]3N(CCCCCO)C(=O)[C@@H]4C12 (stereo not given in full)	-0.733	0.409 (inactive)	-1.86 (inactive)	-0.216 (inactive)	-0.732 (inactive)	-0.636	-0.128	2.82	2.07	-0.211
